Source: PubChem
HCMV inh: qHTS Assay for inhibitors of the human cytomegalovirus (HCMV); actives 4.5% (n = 410,000); AID 1259415, 2018; activity change, negative = inhibition, % at 57.5 µM; HFF cells, HCMV-luciferase reporter, 72 h; hits give low values; in the data active = activity change below about -60%; inconclusive = no clear call, values can overlap the other calls; inactive = above about -39%; note: % is set by controls: 0 for no effect and ±100 for the full control effect
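Human foreskin fibroblasts infected with luciferase-reporter HCMV at MOI 1 PFU/cell, compounds at two doses. Luciferase measured 72 h post infection; normalized to buffer-only basal and Salinomycin (10uM) controls.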
MARV entry inh: qHTS for inhibitors of binding or entry into cells for Marburg Virus. Potency, µM (top dose mostly 37.8 µM), for the others: top-dose activity change, negative = inhibition, usual class: inhibitors. actives 1.8% (n = 300,000). Marburg virus pseudotyped entry inhibition, cell reporter. AID 540276, 2011; calls by dose curve; tested in HEK293 cells; note: potency is the fitted concentration of half-maximal effect; % is set by controls: 0 for no effect and ±100 for the full control effect
VACV Venus inh: qHTS for Stage-Specific Inhibitors of Vaccinia Orthopoxvirus: Venus Reporter Primary qHTS. Vaccinia virus Venus reporter expression, fluorescence. actives 0.46% (n = 330,000). Potency, µM (top dose mostly 36.5 µM), inactives show top-dose activity change, negative = inhibition, hits mostly inhibitors; calls by dose curve; tested in A549 cells; note: potency is the fitted concentration of half-maximal effect; % is set by controls: 0 for no effect and ±100 for the full control effect; nearly all actives have a fitted effect of over 30% in size
VACV mCherry inh: qHTS for Stage-Specific Inhibitors of Vaccinia Orthopoxvirus: mCherry Reporter Primary qHTS. Vaccinia virus mCherry reporter infection, fluorescence. Potency, µM (titrated, usually from 36.5 µM), for inactives: at the top dose activity change, negative = inhibition, most hits filed as inhibitors. actives 0.63% (n = 310,000). AID 720579, 2013; calls by dose curve; tested in A549 cells; note: potency is the fitted concentration of half-maximal effect; % is set by controls: 0 for no effect and ±100 for the full control effect; nearly all actives have a fitted effect of over 35% in size
HCV inh: qHTS Assay for Inhibitors of Hepatitis C Virus (HCV); Potency, µM (top dose mostly 41.8 µM), inactives show at the highest dose activity change, negative = inhibition, hits mostly inhibitors; actives 3.4% (n = 340,000); Huh7.5.1 HCVcc-Cre infection, luciferase reporter, 44 h; note: potency is the fitted concentration of half-maximal effect; % is set by controls: 0 for no effect and ±100 for the full control effect
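Luciferase read-out (15 sec integration) after a 15 min room-temperature substrate step quantifies HCVcc-Cre infection. Cells, 1,000 per well, had compound added 4 h post-plating, then virus at ~0.5 moi, and were cultured 44 h.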
Lassa entry inh: qHTS for Inhibitors of binding or entry into cells for Lassa Virus. Lassa virus pseudotype entry inhibition, cell reporter. Potency, µM (series often up to 37.9 µM), inactives show at the highest dose activity change, negative = inhibition, actives largely listed as inhibitors. actives 1.2% (n = 300,000). AID 540256, 2011; calls by dose curve; tested in HEK293 cells; note: potency is the fitted concentration of half-maximal effect; % is set by controls: 0 for no effect and ±100 for the full control effect; nearly all actives have a fitted effect of over 50% in size
HCV inh confirm: qHTS Assay for Inhibitors of Hepatitis C Virus (HCV): Confirmation Assay for Cherry-picked Compounds | shares compounds with HCV inh | HCVcc-Cre infectious virus cell assay, luciferase, inhibition | Potency, µM (top dose mostly 41.8 µM), without a hit: at the highest dose activity, negative = inhibition, most hits filed as inhibitors | actives 78% (n = 640); note: potency is the fitted concentration of half-maximal effect; nearly all actives have a fitted effect of over 80% in size
HCV cytotox: qHTS Assay for Inhibitors of Hepatitis C Virus (HCV): Cytotoxicity Counterscreen for Cherry-picked Compounds. HCV host cell line cytotoxicity counterscreen. shares compounds with HCV inh. Potency, µM (top dose mostly 41.8 µM), inactives show top-dose activity change, negative = cytotoxicity, actives largely listed as inhibitors. actives 22% (n = 640);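 note: potency is the fitted concentration of half-maximal effect; 44 h compound exposure; % is set by controls: 0 for no effect and ±100 for the full control effect; nearly all actives have a fitted effect of over 55% in size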
Starred values were filed as active, the others as inactive; i = inactive; ? = inconclusive; · = not tested or not shown; [ ] = another dose, or the depositor's remark. Most compounds without a hit are left out; they make up all but 7.8% or so of the library. Unless noted, calls come from the whole dose curve; as a rule, active = well fitted curve in the direction sought with a large enough effect; inconclusive = small, poorly fitted or top-dose-only effect, or another doubt; inactive = no such curve, though single readings can be large; an effect the other way counts as inactive or inconclusive.

SMILES	HCMV inh	MARV entry inh	VACV Venus inh	VACV mCherry inh	HCV inh	Lassa entry inh	HCV inh confirm	HCV cytotox
Cc1cc(S(=O)(=O)Nc2ccc3ccccc3c2)c(C)s1	?	?	·	·	?	-16%	22µM*	?
CCOc1ccccc1NC(=O)Cn1c(=O)n(CCCC(=O)NCCc2ccc(C)cc2)c(=O)c2ccccc21	8	-23%[46.1 µM]	2%	-14%	·	3%[46.1 µM]	·	·
O=C(NC1CCCCCC1)C1CCN(C(=O)N2CCOc3ccc(Cl)cc32)CC1	10	·	-21%	-11%	·	?	·	·
Cc1cccc(C(=O)OCC(=O)NC(=O)NC2CCCCC2)c1	-4	·	-14%	-1%	·	·	·	·
Cc1cccc2c1-c1sc(C(=O)NCCCN3CCC(C)CC3)cc1CO2	?	·	·	·	5µM*	·	25µM*	-5%
COc1ccc(CC(=O)Nc2cccc(-c3nnc(-c4ccc(C)cc4)o3)c2)cc1OC	-93*	9.2µM*	-3%	-12%	3.2µM*	?	6.3µM*	-27%
Cc1ccc(-n2c(SCC(=O)Nc3ccc(N4CCOCC4)cc3)nc3ccccc3c2=O)cc1	?	?	0%	-8%	?	-8%	?	15%
CCn1c(NC(=O)c2ccccc2)nc2ccccc21	52	?	-12%	-6%	7%	-1%	·	·
CCCc1cc(=O)[nH]c(SCc2nc(-c3ccc(OC)cc3)no2)n1	2	·	-8%	-7%	·	10%[46.1 µM]	·	·
COc1cc2c(cc1NC(=O)COC(=O)/C=C/c1ccc([N+](=O)[O-])cc1)oc1ccccc12	-33	·	·	·	?	·	?	23%
OC(c1cc(-c2ccc(C(F)(F)F)cc2)nc(C(F)(F)F)c1)C1CCCCN1 (stereo not drawn)	-102*	·	11µM*	?	5µM*	·	14µM*	?
COc1ccc(-c2n[nH]c3c2CN(C(=O)c2ccc(OC)c(OC)c2)CC3)cc1	-40	·	·	·	-19%	·	·	·
COc1cc(OC)c(NC(=O)c2cccc(F)c2)cc1Cl	8	9%	-3%	-11%	?	?	?	35%
CC(C)=CC(=O)Nc1cccc(S(=O)(=O)NC2=NCCCCC2)c1	4	·	·	·	-1%	·	·	·
COc1cc(NC(=O)COC(=O)/C=C/c2ccc(OC)c(OC)c2)cc(OC)c1	40	-16%	-14%	-5%	?	7%	·	·
NS(=O)(=O)c1ccc(CCNc2nc3c(-c4cccc(F)c4)nnn3c3ccccc23)cc1	6	1%	1%	-13%	1.4µM*	?	7µM*	-16%
C=C(C)Cc1c(C)c(C#N)c2nc3ccccc3n2c1N1CCCCC1	?	-17%	·	·	?	4%	14µM*	43%
CC1(c2ccc3ccccc3c2)NC(=O)N(CC(=O)N2CCN(Cc3ccccc3)CC2)C1=O (stereo not drawn)	·	·	·	·	3.2µM*	·	0.89µM*	3.1µM*
Cc1c(C(=O)Nc2cccc([N+](=O)[O-])c2)csc1-c1ccccc1	-75*	?	-10%	i	7.1µM*	?	11µM*	?
Cc1ccccc1Cc1c(C)nc2nc(SCC(=O)NCCc3ccc(Cl)cc3)nn2c1C	3	-2%[46.1 µM]	-13%	-4%	·	?	·	·
Cc1cccc(N2CCc3c2nc2ccccc2c3N)c1	87	?	-22%	?	8.9µM*	-3%	22µM*	-24%
